Measured values as given in ChEMBL document CHEMBL3988442, “University of Dundee, Small-Polar-MMV Screening Library” (2021).
For some assays here: Entries with a potency or affinity are not part of this list.

Key:
Set-up in all cases: scale not given: direction of the effect not stated beside the values
[1] = target: Protein translocase subunit SecA (Escherichia coli (strain K12)) (UniProt P10408); assay: Assay to Identify E. coli SecA ATPase Inhibitors; type: functional; settings: 30 µM
[2] = target: T1, Ubiquitin-activating enzyme e1, putative (Leishmania donovani (strain BPK282A1)) (UniProt E9BSI1); assay: Leishmania donovani Ubiquitin Activating Enzyme (LdE1); type: functional; settings: 30 µM
T1 sequence (whole entry): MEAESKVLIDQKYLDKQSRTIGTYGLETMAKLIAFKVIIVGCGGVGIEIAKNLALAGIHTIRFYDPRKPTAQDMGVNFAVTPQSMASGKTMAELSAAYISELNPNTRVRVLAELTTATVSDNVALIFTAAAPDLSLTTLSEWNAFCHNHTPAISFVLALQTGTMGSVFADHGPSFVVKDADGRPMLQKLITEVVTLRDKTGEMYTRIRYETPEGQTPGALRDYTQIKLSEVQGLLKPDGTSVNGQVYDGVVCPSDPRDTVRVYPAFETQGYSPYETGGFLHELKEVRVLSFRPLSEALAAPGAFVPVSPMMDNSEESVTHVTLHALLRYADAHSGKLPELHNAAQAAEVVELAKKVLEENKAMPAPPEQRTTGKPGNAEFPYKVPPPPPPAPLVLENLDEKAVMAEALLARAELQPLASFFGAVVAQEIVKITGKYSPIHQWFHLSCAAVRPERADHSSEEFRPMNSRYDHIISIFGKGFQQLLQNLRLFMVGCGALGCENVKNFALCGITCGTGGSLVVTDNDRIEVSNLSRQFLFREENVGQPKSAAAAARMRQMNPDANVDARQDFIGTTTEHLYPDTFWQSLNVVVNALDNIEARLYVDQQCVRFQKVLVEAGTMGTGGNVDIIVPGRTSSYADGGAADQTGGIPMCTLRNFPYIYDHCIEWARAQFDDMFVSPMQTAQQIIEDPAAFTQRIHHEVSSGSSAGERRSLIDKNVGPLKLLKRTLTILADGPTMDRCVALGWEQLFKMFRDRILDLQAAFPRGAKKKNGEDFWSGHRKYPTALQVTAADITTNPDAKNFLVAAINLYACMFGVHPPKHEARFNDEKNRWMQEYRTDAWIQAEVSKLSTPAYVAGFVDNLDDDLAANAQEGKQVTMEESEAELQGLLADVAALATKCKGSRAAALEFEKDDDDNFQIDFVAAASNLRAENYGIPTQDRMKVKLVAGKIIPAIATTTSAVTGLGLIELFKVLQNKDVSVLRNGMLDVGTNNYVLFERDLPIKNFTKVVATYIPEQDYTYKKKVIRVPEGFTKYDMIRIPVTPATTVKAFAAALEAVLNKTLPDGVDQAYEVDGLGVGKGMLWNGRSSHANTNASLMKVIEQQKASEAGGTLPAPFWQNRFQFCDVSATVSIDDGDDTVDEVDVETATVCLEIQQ

[3] = target: AMP-activated protein kinase, AMPK (Homo sapiens) (UniProt P54646+O43741+P54619+Q9UGJ0+Q9Y478+Q13131+Q9UGI9); assay: AMP-dependent Kinase enzyme assay. An in vitro enzyme assay that detects ADP turnover that is directly proportional to AMPK activity. This uses naive AMPK that is activated during the assay with MK-8722; type: functional; settings: 30 µM
[4] = target: Sialic acid-binding Ig-like lectin 9 (Homo sapiens) (UniProt Q9Y336); assay: Hs-Siglec9 ALPHAscreen SOP 20170721; settings: 10 µM
Sialic acid-binding Ig-like lectin 9 (Homo sapiens), sequence (Q9Y336 whole entry): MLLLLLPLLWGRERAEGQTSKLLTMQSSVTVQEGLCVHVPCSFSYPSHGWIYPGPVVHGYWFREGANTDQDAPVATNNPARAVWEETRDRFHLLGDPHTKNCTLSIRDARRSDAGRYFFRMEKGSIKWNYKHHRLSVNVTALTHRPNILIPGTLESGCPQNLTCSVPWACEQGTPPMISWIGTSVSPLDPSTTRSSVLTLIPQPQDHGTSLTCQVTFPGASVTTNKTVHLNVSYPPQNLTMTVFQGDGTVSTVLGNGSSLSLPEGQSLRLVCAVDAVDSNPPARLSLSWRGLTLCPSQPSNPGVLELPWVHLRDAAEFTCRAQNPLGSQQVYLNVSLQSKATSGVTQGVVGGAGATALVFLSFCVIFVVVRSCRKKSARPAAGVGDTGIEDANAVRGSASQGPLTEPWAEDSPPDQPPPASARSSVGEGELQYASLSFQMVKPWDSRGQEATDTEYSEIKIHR

[5] = system: Trypanosoma cruzi; assay: Trypanosoma cruzi phosphomannomutase and mannose-1-phosphate guanylyltransferase assay; type: functional; settings: 10 µM
[6] = target: T2, Arginase-2, mitochondrial (Homo sapiens) (UniProt P78540); assay: in vitro enzyme assay to detect the production of urea directly proportional to the activity of Arginase II; type: functional; settings: 33.3 µM; note: in the data most compounds retested in dose-response had high values
T2 sequence (whole entry): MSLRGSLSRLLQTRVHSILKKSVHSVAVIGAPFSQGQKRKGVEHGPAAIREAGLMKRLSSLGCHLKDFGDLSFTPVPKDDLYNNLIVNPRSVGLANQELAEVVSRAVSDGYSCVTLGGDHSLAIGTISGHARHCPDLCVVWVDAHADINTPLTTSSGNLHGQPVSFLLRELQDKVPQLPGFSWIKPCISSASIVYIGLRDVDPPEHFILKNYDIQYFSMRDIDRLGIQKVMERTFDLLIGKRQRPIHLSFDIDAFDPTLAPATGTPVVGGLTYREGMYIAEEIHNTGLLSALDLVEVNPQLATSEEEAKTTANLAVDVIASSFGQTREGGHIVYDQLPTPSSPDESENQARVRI

[7] = target: T3, Proteasome subunit beta (Trypanosoma cruzi) (UniProt O96673); assay: Trypanosoma cruzi proteasome chymotrypsin-like activity (TcProtChymo) assay.; note: in the data most compounds retested in dose-response had high values; type: functional; settings: 9.37 µM
T3 sequence (whole entry): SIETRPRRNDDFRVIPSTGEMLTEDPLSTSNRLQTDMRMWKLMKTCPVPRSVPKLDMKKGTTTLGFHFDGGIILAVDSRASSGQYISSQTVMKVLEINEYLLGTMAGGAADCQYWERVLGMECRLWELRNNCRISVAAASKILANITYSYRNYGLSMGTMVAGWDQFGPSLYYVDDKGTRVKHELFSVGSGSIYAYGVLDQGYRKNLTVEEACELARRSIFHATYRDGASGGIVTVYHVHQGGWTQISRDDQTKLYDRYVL

[8] = species on record: Homo sapiens; assay: To identify inhibition of the IFN signalling (Jak-Stat) pathway via expression of an eGFP reporter gene under the control of an IFN-stimulated response element (ISRE) containing MxA promoter.; type: functional; settings: 30 µM
[9] = target: T4, Tyrosyl-tRNA synthetase, putative (Trypanosoma cruzi (strain CL Brener)) (UniProt Q4DSP6); assay: Trypanosoma cruzi tyrosyl tRNA synthetase (TcYRS) _High Tyrosine SOP; type: functional; settings: 30 µM; note: in the data most compounds retested in dose-response had high values
T4 sequence (whole entry): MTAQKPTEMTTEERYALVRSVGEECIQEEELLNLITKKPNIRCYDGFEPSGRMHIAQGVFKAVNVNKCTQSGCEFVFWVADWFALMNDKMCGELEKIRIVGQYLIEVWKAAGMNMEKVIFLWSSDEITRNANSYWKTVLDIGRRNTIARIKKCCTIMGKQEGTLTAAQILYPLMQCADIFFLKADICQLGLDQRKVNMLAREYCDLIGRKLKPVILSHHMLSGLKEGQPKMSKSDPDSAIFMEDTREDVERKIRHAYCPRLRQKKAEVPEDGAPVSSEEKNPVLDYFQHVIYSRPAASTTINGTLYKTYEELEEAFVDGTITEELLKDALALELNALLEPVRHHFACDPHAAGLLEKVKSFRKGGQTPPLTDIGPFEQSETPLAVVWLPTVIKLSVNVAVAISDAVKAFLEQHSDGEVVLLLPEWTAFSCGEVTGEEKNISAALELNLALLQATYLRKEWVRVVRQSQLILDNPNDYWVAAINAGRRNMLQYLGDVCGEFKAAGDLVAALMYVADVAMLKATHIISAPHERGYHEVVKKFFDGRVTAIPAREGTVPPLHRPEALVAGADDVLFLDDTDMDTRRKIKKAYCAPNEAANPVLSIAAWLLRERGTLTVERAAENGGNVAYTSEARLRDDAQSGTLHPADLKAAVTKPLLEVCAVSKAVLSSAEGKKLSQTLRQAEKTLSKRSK

[10] = target: T4, Tyrosyl-tRNA synthetase, putative (Trypanosoma cruzi (strain CL Brener)); assay: Trypanosoma cruzi tyrosyl tRNA synthetase (TcYRS) SOP; type: functional; settings: 30 µM
[11] = target: Chromo domain-containing protein 1 (Saccharomyces cerevisiae (strain ATCC 204508 / S288c) (Baker's yeast)) (UniProt P32657); assay: ScCHD-1 Enzyme Inhibition Assay; type: functional; settings: 30 µM; note: in the data most compounds retested in dose-response had high values
Chromo domain-containing protein 1 (Saccharomyces cerevisiae (strain ATCC 204508 / S288c) (Baker's yeast)), sequence (P32657 whole entry, the tested form may be a part): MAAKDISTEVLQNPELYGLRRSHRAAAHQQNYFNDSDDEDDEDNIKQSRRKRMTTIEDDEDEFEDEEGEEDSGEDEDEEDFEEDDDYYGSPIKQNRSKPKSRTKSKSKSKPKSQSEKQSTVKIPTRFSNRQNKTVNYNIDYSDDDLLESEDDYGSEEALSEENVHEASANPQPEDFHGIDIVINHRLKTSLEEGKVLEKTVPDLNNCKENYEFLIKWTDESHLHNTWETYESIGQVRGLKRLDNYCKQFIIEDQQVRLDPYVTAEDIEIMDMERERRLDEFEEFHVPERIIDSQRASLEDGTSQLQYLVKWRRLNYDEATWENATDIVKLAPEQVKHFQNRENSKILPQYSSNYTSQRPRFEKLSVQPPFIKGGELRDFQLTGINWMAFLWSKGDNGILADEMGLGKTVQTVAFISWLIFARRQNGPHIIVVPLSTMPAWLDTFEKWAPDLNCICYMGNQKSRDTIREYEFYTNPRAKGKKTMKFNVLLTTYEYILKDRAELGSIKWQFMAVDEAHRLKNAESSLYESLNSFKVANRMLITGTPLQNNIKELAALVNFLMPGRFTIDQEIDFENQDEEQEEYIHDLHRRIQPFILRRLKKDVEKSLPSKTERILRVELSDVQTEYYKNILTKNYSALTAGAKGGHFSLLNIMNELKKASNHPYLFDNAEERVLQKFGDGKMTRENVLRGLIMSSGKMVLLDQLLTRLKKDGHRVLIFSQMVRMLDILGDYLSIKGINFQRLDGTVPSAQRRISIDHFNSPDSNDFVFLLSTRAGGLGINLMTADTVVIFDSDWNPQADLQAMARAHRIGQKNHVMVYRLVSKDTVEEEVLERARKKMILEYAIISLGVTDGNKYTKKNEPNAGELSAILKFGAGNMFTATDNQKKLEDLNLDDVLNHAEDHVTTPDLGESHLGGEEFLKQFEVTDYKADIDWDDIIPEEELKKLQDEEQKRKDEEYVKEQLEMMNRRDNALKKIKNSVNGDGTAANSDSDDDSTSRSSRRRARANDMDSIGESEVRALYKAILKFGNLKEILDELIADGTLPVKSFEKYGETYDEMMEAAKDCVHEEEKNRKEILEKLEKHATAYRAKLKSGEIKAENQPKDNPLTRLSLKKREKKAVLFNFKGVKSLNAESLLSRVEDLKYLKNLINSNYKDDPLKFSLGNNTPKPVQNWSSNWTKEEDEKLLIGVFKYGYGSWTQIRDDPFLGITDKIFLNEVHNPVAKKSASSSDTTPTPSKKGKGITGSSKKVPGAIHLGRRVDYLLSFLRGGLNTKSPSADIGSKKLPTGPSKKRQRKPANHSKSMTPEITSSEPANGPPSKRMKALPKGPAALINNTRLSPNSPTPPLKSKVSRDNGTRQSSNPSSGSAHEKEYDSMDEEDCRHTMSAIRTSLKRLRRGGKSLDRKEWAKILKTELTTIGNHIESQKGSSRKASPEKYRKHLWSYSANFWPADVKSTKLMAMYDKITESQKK

Protein translocase subunit SecA (Escherichia coli (strain K12)), sequence (P10408 whole entry): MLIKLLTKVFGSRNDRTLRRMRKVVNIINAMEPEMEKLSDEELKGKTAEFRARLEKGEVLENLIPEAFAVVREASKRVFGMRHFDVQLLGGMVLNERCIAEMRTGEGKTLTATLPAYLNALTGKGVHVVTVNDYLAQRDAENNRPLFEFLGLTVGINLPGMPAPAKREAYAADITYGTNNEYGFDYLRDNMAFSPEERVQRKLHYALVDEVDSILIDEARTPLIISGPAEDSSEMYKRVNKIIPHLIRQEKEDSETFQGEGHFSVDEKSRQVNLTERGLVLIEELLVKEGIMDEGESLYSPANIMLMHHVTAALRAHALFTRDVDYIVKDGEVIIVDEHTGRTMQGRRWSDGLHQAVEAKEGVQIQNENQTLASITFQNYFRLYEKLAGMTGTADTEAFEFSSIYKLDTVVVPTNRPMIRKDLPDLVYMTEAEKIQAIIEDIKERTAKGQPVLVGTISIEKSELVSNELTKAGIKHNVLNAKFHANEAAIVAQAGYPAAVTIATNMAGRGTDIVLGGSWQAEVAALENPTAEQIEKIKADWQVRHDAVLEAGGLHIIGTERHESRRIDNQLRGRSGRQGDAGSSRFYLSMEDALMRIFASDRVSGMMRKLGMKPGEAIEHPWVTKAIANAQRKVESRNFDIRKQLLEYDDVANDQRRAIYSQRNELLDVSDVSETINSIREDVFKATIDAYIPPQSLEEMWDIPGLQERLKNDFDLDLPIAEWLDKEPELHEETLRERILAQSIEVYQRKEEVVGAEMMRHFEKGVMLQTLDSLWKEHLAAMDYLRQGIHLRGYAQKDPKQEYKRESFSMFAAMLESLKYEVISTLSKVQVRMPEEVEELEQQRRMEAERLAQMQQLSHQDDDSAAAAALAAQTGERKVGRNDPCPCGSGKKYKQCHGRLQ

Compound | Percent Effect [1] [%] | Percent Effect [2] [%] | Percent Effect [3] [%] | Percent Effect [4] [%] | Percent Effect [5] [%] | Percent Effect [6] [%] | Percent Effect [7] [%] | Percent Effect [8] [%] | Percent Effect [9] [%] | Percent Effect [10] [%] | Percent Effect [11] [%]
COc1c(C2CCCN2C(=O)c2cccc(C(N)=O)c2)c(C)nn1C (configuration not stated) | -6.26 | 10.4 | 7.89 | -11.9 | -5.19 | -2.32 | 3.96 | 17.6 | 0 | 2.35 | -17.8
CNS(=O)(=O)c1ccc(C(=O)N2CCCC2Cc2ccccc2)o1 (configuration not stated) | -3.24 | -42.1 | 1.36 | -2.48 | 2.52 | 1.8 | 12.6 | 16.6 | 4.43 | 16.1 | -9.41
CC(NC(=O)N1CCCN(Cc2cccs2)CC1)c1cccnc1 (configuration not stated) | -0.761 | 18.4 | -1.54 | -0.0672 | 5.64 | 10.3 | 8.02 | -11.5 | 5.39 | 21.9 | -12
Cc1cnc2n(c1=O)CC(C(=O)NC1CC1)CS2 (configuration not stated) | -4.55 | -21.9 | -9.15 | -1.37 | 0.979 | 4.54 | 6.21 | 1.36 | 2.15 | 0 | -5.19
COc1cccc(CCC2CCCN(C(=O)C3=NN(C)C(=O)CC3)C2)c1 (configuration not stated) | -0.975 | -10.8 | -2.43 | -1.4 | -3.28 | 0.952 | 3.79 | 6.9 | 3.7 | 4.88 | -1.44
Cn1cc(Cl)cc1C(=O)N1CCCN(Cc2cccs2)CC1 | -2.72 | -10.5 | 7.51 | -1.79 | 1.32 | 1.53 | -1.34 | -3.88 | 4.41 | 0 | 7.24
CCc1nc(C2CCCN2C(=O)CCc2ccc3c(c2)OCO3)no1 (configuration not stated) | -3.47 | -5.41 | 2.98 | 5.83 | 3.62 | -3.14 | -6.46 | 10.2 | 1.98 | 1.22 | 10.8
O=C(O)c1cc(S(=O)(=O)Nc2cc(F)ccc2F)cc2c1OCCO2 | -3.9 | -2.63 | 4.03 | 6.95 | -6.44 | 3.6 | 4.65 | 3.03 | 0.493 | 1.24 | -3.53
Cc1ncc(CNC(=O)c2nn(C)c3c2CS(=O)(=O)CC3)s1 | -3.9 | 9.33 | 3.53 | 5.84 | 3.73 | -6.16 | 13.3 | 4.95 | 9.52 | 12.8 | -9.87
Cc1nn(C)c(C)c1CNCc1ccc(N2CCOCC2)nc1 | -1.63 | 11.4 | 6.09 | -0.523 | 1.95 | -1.5 | 10.6 | 13.4 | 8.33 | 25.3 | -25.1
COc1c(C2CCCN2CC(=O)Nc2cc(C)no2)c(C)nn1C (configuration not stated) | -5.41 | 13.5 | -3.77 | 4.82 | -4.74 | -2.03 | 6.82 | 0.794 | 5.94 | 11 | 3.98
CC(C)c1ccc(-c2nnn(CCNS(C)(=O)=O)n2)cc1 | -4.75 | 2.74 | 0.921 | 2.29 | 4.96 | -2 | 4.71 | -14 | -4.17 | 8.64 | -0.501
Cc1nc(-c2ccsc2)ccc1C(=O)NCCC1CCCO1 (configuration not stated) | -8.67 | 0 | -8.2 | 10 | 9.77 | -1.92 | 3.51 | -2.44 | 4.41 | 9.76 | -10.2
CCSc1ccc(C(=O)Nc2c(C)nn(C(C)C)c2C)cn1 | -9.54 | -2.74 | 1.71 | -2.98 | -0.198 | -1.2 | 4.71 | 20.2 | 0 | 1.24 | -2.1
CC(Cn1cccn1)NC(=O)NCc1ccc(S(N)(=O)=O)cc1 (configuration not stated) | -1.8 | 15.6 | 6.57 | -7.88 | -1.27 | -1.05 | 13.7 | 6 | 9.52 | 23.5 | -18.9
CC(C)CN1C[C@H]2CCN(Cc3cccnc3)CC[C@H]2S1(=O)=O | -4.38 | 8.11 | 2.04 | -0.964 | -2.05 | -5.41 | 16.2 | 21.9 | 1.08 | 5.13 | 1
O[C@]1(c2ccccn2)CC[C@@H]2CN(Cc3cccc4ncccc34)C[C@@H]21 | -4.41 | 9.46 | 11.8 | -7.79 | -1.38 | 0.696 | 21.4 | 21.9 | 9.68 | 9.09 | -13.1
CC(=O)N1CCN(C(=O)C2SCCc3sccc32)CC1 (configuration not stated) | -7.67 | 0 | -1.92 | 7.24 | -2.15 | -0.833 | 2.11 | 6.62 | 3.96 | -1.22 | 0.658
CC(NC(=O)CSCC#N)c1ccccc1 (configuration not stated) | -1.5 | 28.9 | -6.37 | -7.6 | 5.51 | 0 | 15 | 5.31 | 7.39 | 23.5 | -11.2
O=C(Nc1ccccc1)c1nn(C2CCS(=O)(=O)C2)c2c1CCCC2 (configuration not stated) | -4.15 | 5.26 | 5.68 | 0.438 | -1.07 | -2.37 | 10.3 | 8.39 | 1.06 | 10.4 | -4.11
CN(C)C(=O)N1CCN(C(=O)C(c2ccccc2F)N(C)C)CC1 (configuration not stated) | -3.25 | 9.72 | -8.74 | 14.1 | 6.71 | 7.06 | 14 | -4.8 | 4.21 | 7.69 | -9.49
COCCCNC(=O)N1CCCC(c2nncn2C)C1 (configuration not stated) | -5.16 | 2.63 | -3.92 | 8.87 | -3.46 | 0.36 | 7.87 | 5.55 | 0.493 | -6.17 | 2.53
